Assay [1] can be described thus: inhibitors of TNFa-induced NFkB p65 translocation, primary screen, imaging, HUVEC, MLSMR starter and 10KST1 sets (AID 438;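 active means inhibition above 20% together with a positive visual image hit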;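 further: compound added about 3h40 before a 20 min TNFalpha stimulation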;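 on inhibition: signal is the nuclear over cytoplasmic p65 intensity ratio per well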). As to conditions: HUVEC TNFa-induced p65 nuclear translocation; cell count: measured here: nuclei count (cytotoxicity indicator), at 2.08 µM; inhibition: at 2 µM, stronger effect = higher value, 0% TNFa-plus-vehicle, 100% no-TNFa wells.
Assay [2] in a line: reduction of polyQ htt aggregates in cells – imaging, exon1htt(103Q)mCFP cells, high-content imaging, primary screen (AID 483;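 active means visual image review flags a hit and inhibition of aggregation exceeds 20%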;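 further: compound exposure lasted 3 days before fixation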;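 on nuclei count: percent of the per-plate median nuclei count of sample wells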). Particulars: exon1htt(103Q)mCFP cell line, aggregate imaging, at 2 µM; inhibition of aggregation: stronger effect = higher value; nuclei count: measured here: cell count, toxicity.
Assay [3] can be described thus: endothelial E-selectin expression blockers – imaging, HUVEC, immunofluorescence, MLSMR starter and 10KST1 sets, primary screen (AID 487;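 active means visually confirmed hit in the image check and inhibition above 20%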;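 on inhibition: signal is fraction of cell area covered by stained E-selectin grains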;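 on nuclei count: 100% = median nuclei count of all wells on the same plate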). As to conditions: HUVEC TNFalpha-induced E-selectin immunofluorescence imaging, at 2 µM; inhibition: stronger effect = higher value; nuclei count: measured here: cell number, toxicity.
A short description of assay [4]: Primary imaging screen for DUSP6 inhibitors that restore phospho-Erk in transfected HeLa cells, chemical complementation (AID 609;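 active means compounds giving at least 50% inhibition in the cell-based MKP-3 phosphatase rescue imaging test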;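 on inhibition: phospho-Erk level distribution per well compared with pooled transfected vehicle control wells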). Particulars: HeLa MKP-3 transfected, phospho-Erk imaging KS statistic, at 10 µM, cells stimulated with TPA for 15 min.
The target in assay [5] is Dual specificity protein phosphatase 6 (Homo sapiens) (UniProt Q16828). The assay is described as above. As to conditions: HeLa MKP-3 transfected, phospho-Erk imaging KS statistic; at 10 µM; stronger effect = higher value; cells stimulated with TPA for 15 min.
Chain of Dual specificity protein phosphatase 6 (Homo sapiens) (Q16828 whole entry, looked up): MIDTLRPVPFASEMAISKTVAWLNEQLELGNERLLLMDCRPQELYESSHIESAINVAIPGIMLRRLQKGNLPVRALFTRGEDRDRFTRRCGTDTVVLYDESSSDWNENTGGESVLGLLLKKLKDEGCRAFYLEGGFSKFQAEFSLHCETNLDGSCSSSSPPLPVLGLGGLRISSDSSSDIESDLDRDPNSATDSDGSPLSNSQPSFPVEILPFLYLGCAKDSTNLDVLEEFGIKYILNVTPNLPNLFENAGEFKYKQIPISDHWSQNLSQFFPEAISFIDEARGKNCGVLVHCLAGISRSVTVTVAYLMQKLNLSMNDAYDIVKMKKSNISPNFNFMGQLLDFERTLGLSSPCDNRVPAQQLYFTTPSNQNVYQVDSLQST
Assay [6] addresses Voltage-gated potassium channel subunit beta-2 (Rattus norvegicus) (UniProt P62483). The assay is described as follows: inhibitors of rat Kvbeta2 reductase activity – biochemical, NADPH fluorescence, primary screen (AID 622;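 active means fluorescence slope higher than the sample average by over 3 SD, cut at about -0.22 in these data, passing the limit was not always enough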;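 further: slope of raw intensity against log time taken from 70 to 1610 s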). As to conditions: recombinant KvBeta, 4-cyanobenzaldehyde reduction, at 10 µM, stronger effect = higher value.
Assay [7] has the same target. The assay is described as follows: enhancers of rat Kvbeta2 NADPH turnover – biochemical, NADPH fluorescence, primary screen (AID 623;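 active means NADPH fluorescence slope more negative than the mean of all samples by about 3 SD, 99.7% confidence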;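 further: fluorescence intensity change per second fitted from 20 to 320 s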). Particulars: Recombinant KvBeta, NADPH fluorescence decrease slope, 10 min; at 10 µM; stronger effect = lower value.
Assay [8] deals with Alpha-2C adrenergic receptor (Homo sapiens) (UniProt P18825). The assay is described as follows: compounds altering alpha2C-coupled GIRK flux – cell-based, HEK293 alpha2C/GIRK1/2, thallium flux, primary screen (AID 624;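 active means fluorescence slope after compound addition differing from the mean of all screened samples at 99.7% confidence, in either direction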;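 further: slope of fluorescence ratio to pre-addition baseline per second over 15 to 24 s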). As to conditions: thallium flux BTC fluorescence, at 10 µM, actives lie on both sides.
Chain of Alpha-2C adrenergic receptor (Homo sapiens) (P18825 whole entry, looked up): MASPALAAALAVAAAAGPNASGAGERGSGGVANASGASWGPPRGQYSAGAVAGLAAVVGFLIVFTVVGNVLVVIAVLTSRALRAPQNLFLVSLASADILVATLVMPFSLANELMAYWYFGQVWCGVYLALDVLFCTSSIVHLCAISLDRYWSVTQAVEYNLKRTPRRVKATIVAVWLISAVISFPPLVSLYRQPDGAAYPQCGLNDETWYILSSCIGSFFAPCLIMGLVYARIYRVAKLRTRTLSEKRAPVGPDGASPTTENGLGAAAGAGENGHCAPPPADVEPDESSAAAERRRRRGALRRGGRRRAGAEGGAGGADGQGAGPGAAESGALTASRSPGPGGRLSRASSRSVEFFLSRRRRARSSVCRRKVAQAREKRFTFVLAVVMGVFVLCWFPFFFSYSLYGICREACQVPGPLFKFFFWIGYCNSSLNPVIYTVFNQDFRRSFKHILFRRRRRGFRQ
Assay [9] is described as follows: inhibitors of larval lipid processing in zebrafish, primary screen, whole organism, PED6 fluorescence, gall bladder and intestine (AID 686;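 active means a full or partial loss of lipid-probe fluorescence in the fish gall bladder, intestine or both, judged by eye; inactive means no fluorescence loss, or compound toxic to the fish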;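 further: larvae 5 to 7 days old with five fish per well; signal comes from phospholipase A2 cleavage of quenched PED6 carried via bile; overnight exposure to compound and PED6 before scoring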). As to conditions: Zebrafish larvae PED6 lipid processing, fluorescence scoring; screened at 20 µM (by protocol).
The nature of assay [10]: loss of swimming-algae plug formation – whole organism, Chlamydomonas reinhardtii, WT vs cilia-less mutant, absorbance, 96-well, primary screen (AID 463189).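 Further: 0% = wild type cc124 cells in DMSO and 100% = ciliumless bld1 mutant cells.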 Particulars: Chlamydomonas reinhardtii gravitaxis, OD600 absorbance, 2 days; at 10 µM; stronger effect = higher value.
Assay [11] is described as follows: blockers of RIG-like receptor reporter activation – cell-based, Sendai virus stimulus, luciferase, 10K MLSCN set, TLR/RLR signaling modifier project, primary screen (AID 602276;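 active means inhibition at or above 50% at 10 µM; inactive means inhibition below 50%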;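 further: firefly luciferase from ISG56 promoter only with Renilla not read in this screen; 0% = Sendai virus plus DMSO and 100% = medium plus DMSO without virus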). Particulars: HEK293 RL24 IRF3 luciferase reporter, at 10 µM, stronger effect = higher value. For orientation: In a reporter assay the amount or activity of a reporter protein is the signal.
A short description of assay [12]: TLR3 IRF3 reporter activation blockers – cell-based, poly I:C stimulus, luciferase, 10K MLSCN set, primary screen (AID 602277;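 active means inhibition of the reporter signal at or above 50%; inactive means inhibition below 50%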). As to conditions: HEK293-TLR3 RL24 IRF3 luciferase reporter, at 10 µM, stronger effect = higher value.
[13] abbreviates: measured here: cell density z-score.
The mark [14] stands for this setting: measured here: nuclear c-Myc green intensity z-score.
The mark [15] stands for this setting: measured here: nuclear pErk red intensity z-score, stronger effect = higher value.

Where “and” joins values, the source holds several entries; their conditions need not be identical. Equal entries are not always repeated. Calls of active or inactive are those of the source.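 How the source made its calls, unless noted: active means inhibition at or above 50% relative to wild type and mutant plate controls; inactive means inhibition below 50%.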

Chain of Voltage-gated potassium channel subunit beta-2 (Rattus norvegicus) (P62483 whole entry, looked up): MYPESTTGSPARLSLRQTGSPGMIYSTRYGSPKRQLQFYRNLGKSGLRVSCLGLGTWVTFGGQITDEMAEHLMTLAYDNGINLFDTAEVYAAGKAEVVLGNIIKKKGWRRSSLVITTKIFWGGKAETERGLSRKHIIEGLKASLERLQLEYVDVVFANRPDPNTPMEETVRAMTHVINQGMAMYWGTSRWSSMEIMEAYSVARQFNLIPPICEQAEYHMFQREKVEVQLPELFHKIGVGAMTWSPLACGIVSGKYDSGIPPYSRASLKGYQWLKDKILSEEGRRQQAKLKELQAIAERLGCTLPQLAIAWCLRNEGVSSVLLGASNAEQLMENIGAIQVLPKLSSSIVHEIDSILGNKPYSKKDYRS

With `CCCN(CCC)C(=O)C(CCC(=O)O)NC(=O)c1ccccc1` (stereo not given), in assay [1], the cell count came out at 589. Further, the inhibition – broadly, the change of the read-out against control, counted positive when it falls – is -1.1% (inactive) in assay [1]; -37.3% (inactive) in assay [3]; 5.79% (inactive) in assay [5]; 5.36% (inactive) and -10.6% (inactive) in assay [10]; 11.3% (inactive) in assay [11]; 28% (inactive) in assay [12]. In assay [2], the inhibition of aggregation is 11.8% (inactive). For the same compound, the nuclei count in assay [2] was found to be 92.5%; in assay [3], 118%. The z-score is -1.75 in [4] (setting [13]), 0.853 in [4] (setting [14]) and -0.876 in [4] (setting [15]). The fluorescence slope in assay [6] is -0.461 (inactive). Moreover, in [7], the NADPH fluorescence slope was -3.2e-05 (inactive). Further, the slope in assay [8] was 0.00459 (inactive). In addition, the call in assay [9] was inactive.
As to `C=CCn1cnc2c(c1=O)c1nc3ccccc3nc1n2-c1ccc(C)cc1`, the cell count in assay [1] was 548. Also, the inhibition in assay [1] was -5.7% (inactive); in [3], -70.3% (inactive); in assay [5], -2.07% (inactive); in [10] it was 15.4% (inactive); in assay [11], 15.3% (inactive); in assay [12] it was 10% (inactive). Besides, the inhibition of aggregation in assay [2] is -8.4% (inactive). For the same compound, the nuclei count was found to be 100% in assay [2] and 132% in assay [3]. Further, the z-score in assay [4] (setting [13]) was -0.575; in assay [4] (setting [14]), -1.45; in assay [4] (setting [15]), 1.52. Also, the fluorescence slope in assay [6] is -0.354 (inactive). For the same compound, the NADPH fluorescence slope in assay [7] is -6.7e-05 (inactive). In addition, in [8], the slope was 0.00438 (inactive). The outcome in assay [9] was inactive.
On to `CCCNC(=O)NS(=O)(=O)c1ccc(Cl)cc1`, for which the cell count in [1] came out at 639. In addition, the inhibition in assay [1] was -5.9% (inactive); in [3], -56.7% (inactive); in assay [5], -0.493% (inactive); in [10], -16% (inactive) and -6.85% (inactive); in assay [11] it was -0.0514% (inactive); in assay [12], 14.7% (inactive). The inhibition of aggregation in assay [2] is 14.1% (inactive). Moreover, the figures for the nuclei count in assay [2] and in assay [3] were 84.6% and 120%, respectively. For the same compound, the z-score in assay [4] (setting [13]) was -0.235; in assay [4] (setting [14]), 0.988; in assay [4] (setting [15]) it was 1.2. In addition, the fluorescence slope in assay [6] is -0.477 (inactive). In addition, the NADPH fluorescence slope in [7] was -1.5e-05 (inactive). The slope in assay [8] is 0.00564 (inactive). The compound was called inactive in [9].
Turning to `O=C(CSc1nnc(-c2ccccc2)c(-c2ccccc2)n1)N1CCOCC1`, the cell count in assay [1] came to 611. For the same compound, the inhibition was -6.9% (inactive) in [1]; -44.9% (inactive) in assay [3]; -3.5% (inactive) in [5]; 9.56% (inactive) in assay [10]; 14.8% (inactive) in [11]; 18% (inactive) in assay [12]. Also, the inhibition of aggregation in [2] was 15.5% (inactive). The nuclei count in [2] was 96.7%; in assay [3], 134%. For the same compound, the z-score in assay [4] (setting [13]) was -0.179; in assay [4] (setting [14]), -0.654; in assay [4] (setting [15]), 1.26. Besides, the fluorescence slope in assay [6] is -0.397 (inactive). Also, in assay [7], the NADPH fluorescence slope was -1.1e-05 (inactive). Also, the slope in [8] was 0.00498 (inactive). In addition, in [9], the outcome was inactive.
As to `CCN(CC)c1ccc(-c2nn3c(-c4cccnc4)nnc3s2)cc1`, in [1], the cell count was determined as 508. The inhibition in assay [1] was -7.3% (inactive); in [3] it was -247% (inactive); in [5], -6.06% (inactive); in assay [10], 128% (active); in assay [11] it was 49.1% (inactive); in assay [12], 7.63% (inactive). In [2], the inhibition of aggregation is -31.1% (inactive). For the same compound, the values for the nuclei count in assay [2] and in [3] were 10% and 120%, respectively. The z-score in assay [4] (setting [13]) was 0.463; in assay [4] (setting [14]), -0.276; in assay [4] (setting [15]), 0.497. Besides, in [6], the fluorescence slope was -0.39 (inactive). Moreover, the NADPH fluorescence slope in [7] is -8.4e-05 (inactive). Further, the slope in [8] was 0.00633 (inactive). Further, in assay [9], the call was inactive.
For the compound `O=C(O)c1ccc(COc2c(F)c(F)c(F)c(F)c2F)o1`, the cell count in assay [1] was 492. In addition, the inhibition was -12.2% (inactive) in [1]; -83.7% (inactive) in assay [3]; -3.5% (inactive) in [5]; -7.74% (inactive) in [10]; -5.03% (inactive) in assay [11]; -6.07% (inactive) in assay [12]. In assay [2], the inhibition of aggregation is -42.8% (inactive). The nuclei count in [2] is 99.6%; in assay [3], 129%. Moreover, the z-score in assay [4] (setting [13]) is 0.991; in assay [4] (setting [14]), -1.28; in assay [4] (setting [15]) it was -0.83. Besides, the fluorescence slope in [6] is -0.433 (inactive). Further, the NADPH fluorescence slope in [7] was -0.000148 (inactive). The slope in assay [8] is 0.00486 (inactive). Moreover, the call in assay [9] was inactive.
In the case of `C[C@]12CCC(=O)C=C1CC[C@@H]1[C@@H]2CC[C@@]2(C)[C@H]1CC[C@]2(O)C(=O)CO`, the cell count in [1] turned out to be 695. The inhibition in [1] was 0.6% (inactive); in assay [3], -97.9% (inactive); in assay [5], 8% (inactive); in [10] it was -0.27% (inactive) and -16.6% (inactive); in assay [11], 5.65% (inactive); in assay [12], 35.1% (inactive). Besides, the inhibition of aggregation in [2] was 27.5% (inactive). In addition, the nuclei count in assay [2] was 102%; in assay [3], 125%. Moreover, the z-score in assay [4] (setting [13]) is 0.881; in assay [4] (setting [14]), 0.613; in assay [4] (setting [15]), -1.07. In addition, the fluorescence slope in [6] was -0.52 (inactive). Further, the NADPH fluorescence slope in [7] is -6.8e-05 (inactive). For the same compound, the slope in assay [8] is 0.00434 (inactive). Also, the compound was classed as inactive in [9].
Consider `CCN(CC)CCN1C(=O)C(=O)/C(=C(/O)c2ccc(OC(C)C)cc2)C1c1ccncc1` (stereo not given), for which the cell count in [1] came to 529. Further, the inhibition in assay [1] was -5.6% (inactive); in assay [3], -8.2% (inactive); in assay [5], -6.48% (inactive); in assay [10], -14% (inactive); in assay [11], 8.32% (inactive); in [12] it was 8.84% (inactive). Further, the inhibition of aggregation in assay [2] was 3% (inactive). Moreover, the nuclei count in [2] amounted to 116%; in assay [3], 104%. Besides, the z-score was -0.653 in assay [4] (setting [13]), -0.46 in assay [4] (setting [14]) and -0.356 in assay [4] (setting [15]). Also, in assay [6], the fluorescence slope is -0.356 (inactive). In addition, the NADPH fluorescence slope in assay [7] is 4.4e-05 (inactive). For the same compound, the slope in assay [8] is 0.00527 (inactive). For the same compound, the outcome in assay [9] was inactive.
Consider `Cc1cc(C)nc(NC2=NCC(=O)N2c2ccc(Cl)cc2)n1`, for which the cell count in [1] was 641. The inhibition was -3.3% (inactive) in [1]; -78.7% (inactive) in assay [3]; 13.9% (inactive) in assay [5]; -3.81% (inactive) in assay [10]; 15.2% (inactive) in assay [11]; 17.2% (inactive) in [12]. In addition, the inhibition of aggregation in [2] is -9.6% (inactive). Moreover, the nuclei count in assay [2] was 111%; in assay [3] it was 107%. Further, the z-score in assay [4] (setting [13]) was 0.855; in assay [4] (setting [14]) it was 0.968; in [4] (setting [15]) it was -1.07. Moreover, the fluorescence slope in assay [6] was -0.492 (inactive). The NADPH fluorescence slope in assay [7] is -1.6e-05 (inactive). The slope in assay [8] is 0.00625 (inactive). Also, the compound was classed as inactive in assay [9].
As to `CCOC(=O)N1CCC(=C2c3ccc(Cl)cc3CCc3cccnc32)CC1`, in [1], the cell count worked out at 695. Moreover, the inhibition in assay [1] was -7.4% (inactive); in assay [3], -79.3% (inactive); in [5], 27.1% (inactive); in assay [10], -6.14% (inactive) and -3.57% (inactive); in assay [11], -15.2% (inactive); in assay [12] it was -34% (inactive). In addition, the inhibition of aggregation in assay [2] was -15% (inactive). Further, the nuclei count in assay [2] worked out at 106%; in assay [3], 132%. For the same compound, the z-score was 1.11 in assay [4] (setting [13]), 0.137 in assay [4] (setting [14]) and -0.637 in [4] (setting [15]). Also, the fluorescence slope in assay [6] is -0.512 (inactive). In addition, the NADPH fluorescence slope in assay [7] was -3.2e-05 (inactive). Moreover, the slope in assay [8] is 0.00337 (inactive). Also, the outcome in assay [9] is “inactive; toxic”.
